# Screening data (PubChem)
# LANA-H2A inh – blocks KSHV LANA binding to histone H2A/H2B; Q9QR71; cell-free LANA-H2A/H2B peptide, fluorescence polarization; inhibition, % (no concentration beside the values); actives 0.6% (n = 320,000); AID 2629; in the data active = inhibition mostly above about 10%, no sharp cut-off; inactive = mostly below about 6.7%
# HIF act – HIF pathway transcriptional activation; U2OS HRE-luciferase reporter, luminescence; normalized: DMSO 0%, desferrioxamine 100%; activation, % at 7.5 µM (by protocol); actives 0.32% (n = 300,000); AID 1910;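 active = mean activation of at least 10% of the iron chelator positive control signal, with at least half of replicates also reaching 10%; inconclusive = mean and replicate majority disagree about reaching 10%; inactive = mean and most replicates under 10%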
# HDAC3 inh – blocks human histone deacetylase 3; actives 0.15% (n = 320,000); AID 2718; recombinant HDAC3, fluorogenic peptide/trypsin coupled, fluorescence; inhibition, % at 8.3 µM; in the data active = inhibition above about 26%, passing the limit was not always enough; inconclusive = no clear call, values can overlap the other calls
# Target sequence (O15379 whole entry, looked up): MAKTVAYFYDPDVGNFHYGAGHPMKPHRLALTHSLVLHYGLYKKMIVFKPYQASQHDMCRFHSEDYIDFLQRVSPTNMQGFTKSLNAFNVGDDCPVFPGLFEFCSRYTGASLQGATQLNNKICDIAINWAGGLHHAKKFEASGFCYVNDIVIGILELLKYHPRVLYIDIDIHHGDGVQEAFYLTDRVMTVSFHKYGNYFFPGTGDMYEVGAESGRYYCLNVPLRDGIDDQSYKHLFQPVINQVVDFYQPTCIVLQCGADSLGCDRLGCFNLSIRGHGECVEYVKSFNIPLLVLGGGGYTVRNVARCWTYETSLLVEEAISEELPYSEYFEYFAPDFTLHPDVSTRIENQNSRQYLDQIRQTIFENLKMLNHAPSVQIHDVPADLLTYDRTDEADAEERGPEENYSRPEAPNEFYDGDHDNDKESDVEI
# CR mimetic SO – yeast age-related superoxide inhibition as caloric restriction mimetic | S. cerevisiae aged cells, superoxide DHE fluorescence; stronger effect = lower value | superoxide response (% of plate mean), % at 10 µM | actives 0.18% (n = 330,000) | AID 2690;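 active = superoxide response under a set limit, about three screen SD below normal, cut at about 65% in these data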;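 note: yeast aged for seven days with compound at 30 °C before DHE staining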
# Hits are given with their value; - = inactive; ? = inconclusive; . = no result given; + = active, no number. Most compounds without a hit are left out; they make up all but 1.2% or so of the library.
SMILES,LANA-H2A inh,HIF act,HDAC3 inh,CR mimetic SO
CC(C)N(C)CCOC(=O)/C=C/c1ccccc1,+,-,-,-
CC1C/C(=N\NC(=O)c2ccc(NS(=O)(=O)c3ccc(Br)cc3)cc2)CC(C)(C)C1 (stereo unspecified),-,-,36.9,-
CC(c1nnc(SCC(=O)c2c(N)n(C3CC3)c(=O)[nH]c2=O)n1-c1ccc(F)cc1)N(C)C (stereo unspecified),-,.,-,-
Cc1ccc(S(=O)(=O)Nc2cccc(C(=O)NCC(c3ccco3)N3CCCC3)c2)cc1F (stereo unspecified),-,-,-,-
Cc1nc2ccccc2n2c(-c3ccccc3)c3c(=O)n(C)c(=O)n(C)c3c12,-,212.0,-,-
CCN(CC(=O)Nc1c(F)cccc1F)C(=O)CCOc1ccccc1,-,-,-,-
O=C1CN(S(=O)(=O)c2ccccc2)CCN1,-,.,-,-
COc1ccc(C(Sc2ccccc2)c2ccccc2)cc1OC (stereo unspecified),12.0,-,-,-
COc1ccc(/C=N/NC(=O)c2ccoc2C)cc1OC,-,-,-,-
O=C1c2ccccc2C(=O)C1(O)O,30.5,.,-,-
O=C(N=C1SC2CS(=O)(=O)CC2N1CCc1ccccc1)C1CCCCC1 (stereo unspecified),-,-,-,-
O=C(CN(C(=O)Cn1nnc(-c2ccc(F)cc2)n1)c1ccc(F)cc1)NC1CCCC1,-,-,-,-
O=C(c1ccco1)N1CCN(C(=O)C2CC(=O)N(c3ccc(Cl)cc3)C2)CC1 (stereo unspecified),-,-,-,-
Cc1ccc(C(=O)CSc2cc(C)nc(SCC(=O)c3ccccc3)n2)cc1,-,-,-,-
O=C(NC(=S)Nc1ccccn1)c1cc(-c2ccccc2)nc2ccccc12,-,184,-,-
CCOC(=O)CNC(=O)N1CCCC(Cc2ccccc2)(C(=O)OCC)C1 (stereo unspecified),-,-,-,-
CCOc1ccc(NC(=O)C(c2ccccn2)N(C(=O)CCl)c2ccc(F)cc2)cc1 (stereo unspecified),33.1,-,-,-
COc1ccc(C(=O)Nc2ccccc2C(=O)N/N=C/c2ccccn2)cc1OC,-,18.6,-,-
CCN(C[C@H]1N[C@@](Cc2ccccc2)(C(=O)OC)[C@H]2C(=O)N(C)C(=O)[C@@H]12)C(=O)COc1ccccc1,.,.,.,-
CC(=O)n1nc(-c2ccccc2)nc1NCc1ccc(F)cc1,-,-,32,-
COc1ccccc1NS(=O)(=O)c1ccc(C(=O)N2CCCCCC2)cc1,-,.,-,-
CSc1nc2cc(Oc3cccc(Cl)c3Cl)c(Cl)cc2[nH]1,-,-,29.0,-
C/C(=N/NC(=O)CNC(=O)COc1ccccc1)c1ccco1,-,-,-,-
COc1ccc(-c2nc(SCC(=O)NC3CCCCC3)n[nH]2)cc1,75.9,-,-,-
S=c1[nH]nc(-c2ccc(Cl)cc2)n1CCCN1CCOCC1,-,-,-,-
SMILES,LANA-H2A inh,HIF act,HDAC3 inh,CR mimetic SO
O=C(Cc1cccs1)Nc1cc(S(=O)(=O)N2CCCCC2)ccc1Cl,81.6,.,-,-
Cc1c(-c2ccccc2)oc2c(C(=O)OCC(=O)Nc3ccc(C(N)=O)cc3)cccc2c1=O,28,-,-,-
COCCc1nc2ccc(C(=O)N3CCCC(CCCO)C3)cc2o1 (stereo unspecified),12,-,-,-
O=S1(=O)CCN(C(CCO)c2cccc(C(F)(F)F)c2)CC1 (stereo unspecified),+,-,-,-
Cc1ccccc1-c1cc(C(=O)NCc2cccc(C(F)(F)F)c2)n(CC2CC(c3cccnc3)=NO2)n1 (stereo unspecified),-,.,25.4,-
CCN(CC)c1ccc(S(=O)(=O)N2CCOCC2)cc1NC(=O)C1CC1,.,.,.,-
FC(F)(F)c1cccnc1-n1cncn1,12.7,-,-,-
COc1ccc(-n2c(=O)c(CCC(=O)NCCc3ccccc3F)nc3ccccc32)cc1,-,.,-,-
O=C(N/N=C(\c1ccccc1)c1ccccn1)c1cccc([N+](=O)[O-])c1,-,130.7,-,-
COc1ccc(CNC(=O)CN(c2ccc(C(C)C)cc2)S(=O)(=O)c2c(C)noc2C)cc1,14,-,-,-
CC(C)(C)c1csc(NC(=O)c2ccccc2O)n1,-,-,-,-
CCNC(=S)N(CCc1c(C)[nH]c2ccccc12)Cc1cc(OC)c(OC)c(OC)c1,-,-,-,-
Cc1ccc(Nc2nnc(-c3ccccc3N)o2)cc1C,-,12.8,-,-
CC1(C)CC(=O)C(C(=S)Nc2ccccc2)=C(NCCN2CCOCC2)C1,-,-,-,-
